Screening data: PubChem BioAssay, several laboratories
MOR-DOR inv ag-1 – inverse agonists of MOR-DOR heterodimerization, primary screen, cell-based, luminescence. Mu-type opioid receptor (Homo sapiens) + Delta-type opioid receptor (Homo sapiens), …. cell-based MOR-DOR heterodimer luminescence, inverse agonism. inhibition, % at 9.3 µM. 340,000 compounds, 0.21% hits. AID 504357, 2011; in the data active means inhibition above about 22%, passing the limit was not always enough;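 further: 0% = cells with DMSO and 100% = wells without cells with DMSO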
OPRM1-OPRD1 ag – agonists of OPRM1-OPRD1 heterodimerization, primary screen, cell-based, luminescence | 340,000 compounds, 0.3% hits | cells | activation, % at 9.3 µM; in the data active means activation above about 18%;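 further: 0% = vehicle-treated cells and 100% = reference agonist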
HTR5A inv ctr – HTR5A inverse agonists in luminescence cell assay, primary screen, counter-screen for OPRM1-OPRD1 heterodimer inverse agonist project, full-deck HTS | HTR5A cell line, inverse agonism | 340,000 compounds, 0.083% hits | 5-hydroxytryptamine receptor 5A (Homo sapiens), P47898 | inhibition, % at 9.3 µM | AID 504634, 2011; in the data active means inhibition mostly above about 23%, no sharp cut-off; inactive means mostly below about 18%;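 further: 0% = cells with DMSO and 100% = no-cell wells with DMSO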
Target sequence (P47898 whole entry, looked up): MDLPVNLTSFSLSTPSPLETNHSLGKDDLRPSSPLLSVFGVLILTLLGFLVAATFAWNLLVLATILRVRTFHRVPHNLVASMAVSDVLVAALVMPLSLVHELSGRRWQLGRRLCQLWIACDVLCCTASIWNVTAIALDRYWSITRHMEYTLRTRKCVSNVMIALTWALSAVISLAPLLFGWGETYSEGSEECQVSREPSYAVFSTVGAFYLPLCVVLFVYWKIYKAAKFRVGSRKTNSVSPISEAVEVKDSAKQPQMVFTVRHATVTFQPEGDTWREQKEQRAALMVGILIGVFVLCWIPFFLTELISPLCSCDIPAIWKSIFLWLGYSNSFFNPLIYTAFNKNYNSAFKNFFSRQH
PolyA inhibitor – polyadenylation inhibitors in yeast reporter cells, primary screen, luminescence, S. cerevisiae | 300,000 compounds, 0.02% hits | S. cerevisiae SKY197-pL101 polyadenylation reporter, beta-gal luminescence; efflux-impaired pdr1/pdr3 knockout yeast; score 100 = 6 SD above DMSO | activity score, % at 12 µM;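 active means lowest replicate activity score at least 50, where 100 means six control SD above control mean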;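 further: yeast exposed to compound for 9 h at 30 °C; higher score means more reporter readthrough which indicates perturbed polyadenylation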
HTR5A ag – HTR5A agonists in luminescence cell assay, primary screen, counter-screen for OPRM1-OPRD1 heterodimer agonist project, full-deck HTS. 5-hydroxytryptamine receptor 5A (Homo sapiens), P47898. cell-based. activation, % at 9.3 µM. 340,000 compounds, 0.61% hits. AID 504692, 2011; in the data active means activation mostly above about 9.5%, no sharp cut-off; inactive means mostly below about 7.6%;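 further: 0% = cells with vehicle only and 100% = reference agonist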
NALP1 inh – NALP1 inflammasome inhibitors in reconstituted yeast, colorimetric, S. cerevisiae, triplicate retest; S. cerevisiae NALP1/ASC/caspase-1 growth, X-gal OD620, 72 h; inhibition, % at 10 µM; 280,000 compounds, 0.61% hits; AID 2071, 2009; in the data active means inhibition mostly above about 24%, no sharp cut-off; inactive means mostly below about 32%
MOR-DOR inv conf – inverse agonists of MOR-DOR heterodimerization, confirmation, cell-based, luminescence. cells expressing OPRM1/OPRD1 heterodimer. 580 compounds, 20% hits. inhibition, % at 9.3 µM. shares compounds with MOR-DOR inv ag-1; in the data active means inhibition above about 32%;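 further: 0% = cells with DMSO and 100% = wells lacking cells with DMSO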
HTR5A inv count – HTR5A inverse agonists, counter-screen for OPRM1-OPRD1 inverse agonist project, cell-based, luminescence; 580 tested, under 10 active; HTR5A-expressing cells, inverse agonism; inhibition, % at 9.3 µM; AID 504914, 2011; shares compounds with MOR-DOR inv ag-1;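 further: 0% = cells with DMSO and 100% = no-cell wells with DMSO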
MOR-DOR inv ag-2 – inverse agonists of MOR-DOR heterodimerization, counter-screen for HTR5A inverse agonist project, cell-based, luminescence | 190 tested, under 10 active | U2OS counter-screen cells, complementation luminescence | shares compounds with HTR5A inv ctr | inhibition, % at 9.3 µM;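 further: 0% = cells with DMSO and 100% = wells without cells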
HTR5A inv confrm – HTR5A inverse agonists, retest of hits, confirmation, cell-based, luminescence | inhibition, % at 9.3 µM | shares compounds with HTR5A inv ctr | 190 tested, under 10 active | HTR5A-expressing cells, inverse agonism;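 further: 0% = cells with DMSO and 100% = no cells with DMSO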
Starred values were filed as active, the others as inactive. Compounds with a hit are over-represented: about 1.6% of the library has one in this group of screens. Unless noted, how the calls were made is not given here.

What do the screens show for `CCCCn1c(NS(=O)(=O)c2ccccc2)c(C(=O)OCC)c2nc3ccccc3nc21`?
MOR-DOR inv ag-1: 31.8*; OPRM1-OPRD1 ag: -5.8; HTR5A inv ctr: 13.3; PolyA inhibitor: 14.4; HTR5A ag: -0.2; NALP1 inh: 11.2; MOR-DOR inv conf: -16.0; HTR5A inv count: -14.2

How did Cc1ccc2c(c1)NP(=S)(Oc1ccccc1)N2 (stereo not drawn) do in these assays?
MOR-DOR inv ag-1: 14.6; OPRM1-OPRD1 ag: -2.8; HTR5A inv ctr: 7.6; HTR5A ag: -1.9

Results for CC1CN(O)C2CCc3c(no[n+]3[O-])C12O (stereo not drawn) ?
MOR-DOR inv ag-1: 31.1*; OPRM1-OPRD1 ag: -5.3; HTR5A inv ctr: -28.6; PolyA inhibitor: 4.6; HTR5A ag: 2.9; MOR-DOR inv conf: -29.1; HTR5A inv count: 3.1

What do the screens show for `CCC1CCCCN1CC(=O)c1ccc(OC(F)F)cc1` (stereo not drawn)?
MOR-DOR inv ag-1: 42.4*; OPRM1-OPRD1 ag: -8.0; HTR5A inv ctr: 17.3; PolyA inhibitor: 6.5; HTR5A ag: 6.0; NALP1 inh: 29.8; MOR-DOR inv conf: 14.2; HTR5A inv count: 40.8

How did Cc1nc2ccc(P(=O)(O)O)cc2s1 do in these assays?
PolyA inhibitor: 24.7; NALP1 inh: 15.4

How did CCNC(=S)NCCC1=c2ccccc2=N/C1=C\c1c(O)n(C)c(=O)n(C)c1=O do in these assays?
PolyA inhibitor: 10.0; NALP1 inh: -5.3

What do the screens show for `CCCCNC(=S)N1CCn2cccc2C1c1cccnc1` (stereo not drawn)?
MOR-DOR inv ag-1: 9.9; OPRM1-OPRD1 ag: -2.1; HTR5A inv ctr: 5.8; PolyA inhibitor: 6.0; HTR5A ag: -2.3; NALP1 inh: -11.5

What do the screens show for `O=C(COc1ccc2ccc(=O)oc2c1)N1C[C@H]2C[C@@H](C1)c1cccc(=O)n1C2`?
MOR-DOR inv ag-1: 12.8; OPRM1-OPRD1 ag: -2.5; HTR5A inv ctr: 15.1; PolyA inhibitor: inconclusive; HTR5A ag: -1.2; NALP1 inh: 11.1

What do the screens show for `C/C=C(\C)C(=O)OC1C(C)=C2C(C1OC(=O)CCCCC)C(C)(OC(C)=O)CC(OC(=O)CCC)C1(O)C2OC(=O)C1(C)O` (stereo not drawn)?
PolyA inhibitor: inconclusive; NALP1 inh: -1.1

How did O=c1[nH]c(=S)[nH]c(O)c1N=Nc1cc(S(=O)(=O)Nc2ccc(Cl)cc2)ccc1Cl do in these assays?
MOR-DOR inv ag-1: 11.7; OPRM1-OPRD1 ag: -2.9; HTR5A inv ctr: -1.1; HTR5A ag: 0.4

Results for CC1CC2(O)c3no[n+]([O-])c3CCC2N1O (stereo not drawn) ?
MOR-DOR inv ag-1: 24.9; OPRM1-OPRD1 ag: -4.6; HTR5A inv ctr: 24.2; PolyA inhibitor: 2.0; HTR5A ag: -2.5; NALP1 inh: -2.9

Results for CCN1CCC(N(C)C2CCCCC2)CC1 ?
MOR-DOR inv ag-1: 10.2; OPRM1-OPRD1 ag: -2.0; HTR5A inv ctr: 2.3; PolyA inhibitor: -2.2; HTR5A ag: -0.6; NALP1 inh: -41.5

How did CC(C)(C)OC(=O)c1c(N)n(Cc2ccco2)c2nc3ccccc3nc12 do in these assays?
MOR-DOR inv ag-1: 40.4*; OPRM1-OPRD1 ag: -6.8; HTR5A inv ctr: 20.4; PolyA inhibitor: -2.5; HTR5A ag: 0.9; NALP1 inh: -18.5; MOR-DOR inv conf: 96.0*; HTR5A inv count: 17.2

Results for COc1ccc(CNC(=O)C(NC(C)=O)C(C)C)cc1OC (stereo not drawn) ?
MOR-DOR inv ag-1: 9.7; OPRM1-OPRD1 ag: -1.9; HTR5A inv ctr: 18.4*; PolyA inhibitor: 5.4; HTR5A ag: -6.5; NALP1 inh: 4.2; MOR-DOR inv ag-2: 5.2; HTR5A inv confrm: -8.0

How did COC(=O)C1=C(c2cccc(OCc3ccccc3)c2)C[C@@H]2CC[C@H]1N2C(=O)NCCCc1ccccc1 do in these assays?
MOR-DOR inv ag-1: 8.8; OPRM1-OPRD1 ag: -1.5; HTR5A inv ctr: -12.1; HTR5A ag: 4.1

Results for C[C@H]1CCC/C=C/[C@@H]2C[C@H](O)C[C@H]2[C@@H](O)/C=C/C(=O)O1 ?
MOR-DOR inv ag-1: 41.8*; OPRM1-OPRD1 ag: -9.5; HTR5A inv ctr: 5.2; HTR5A ag: -1.4; MOR-DOR inv conf: -455.3; HTR5A inv count: -24.0

What do the screens show for `CC1(C)CC(n2[nH]c(=O)c3c2NC(=O)CSC3c2ccccc2)CCO1` (stereo not drawn)?
MOR-DOR inv ag-1: 30.6*; OPRM1-OPRD1 ag: -7.3; HTR5A inv ctr: 11.0; PolyA inhibitor: 4.8; HTR5A ag: 1.6; NALP1 inh: -1.9; MOR-DOR inv conf: -1.9; HTR5A inv count: -15.5

What do the screens show for `N#Cc1c(/N=C/c2ccc(O)cc2O)sc2c1C1CCN2CC1`?
MOR-DOR inv ag-1: 50.7*; OPRM1-OPRD1 ag: -9.8; HTR5A inv ctr: 7.1; PolyA inhibitor: -7.1; HTR5A ag: -1.9; NALP1 inh: 28.7; MOR-DOR inv conf: -3.5; HTR5A inv count: 9.9

Results for O=C(CN1CCCCC1)c1cccc(Br)c1 ?
MOR-DOR inv ag-1: 68.2*; OPRM1-OPRD1 ag: -12.7; HTR5A inv ctr: 3.4; PolyA inhibitor: 14.3; HTR5A ag: -3.2; NALP1 inh: 17.7; MOR-DOR inv conf: -444.2; HTR5A inv count: -13.3
